# Bioassay records deposited in PubChem by Paczesny and Yang Labs, IUPUI and University of Michigan.
# ST2 inh: blocks human ST2 binding to IL-33. Q01638. AlphaLISA ST2-Fc/biotin-IL-33 interaction, 1 h. inhibition, % for hits at 17 µM. 78,000 tested, 2.3% active. AID 1259354; in the data active = inhibition above about 30%
# Target sequence (Q01638 whole entry, looked up): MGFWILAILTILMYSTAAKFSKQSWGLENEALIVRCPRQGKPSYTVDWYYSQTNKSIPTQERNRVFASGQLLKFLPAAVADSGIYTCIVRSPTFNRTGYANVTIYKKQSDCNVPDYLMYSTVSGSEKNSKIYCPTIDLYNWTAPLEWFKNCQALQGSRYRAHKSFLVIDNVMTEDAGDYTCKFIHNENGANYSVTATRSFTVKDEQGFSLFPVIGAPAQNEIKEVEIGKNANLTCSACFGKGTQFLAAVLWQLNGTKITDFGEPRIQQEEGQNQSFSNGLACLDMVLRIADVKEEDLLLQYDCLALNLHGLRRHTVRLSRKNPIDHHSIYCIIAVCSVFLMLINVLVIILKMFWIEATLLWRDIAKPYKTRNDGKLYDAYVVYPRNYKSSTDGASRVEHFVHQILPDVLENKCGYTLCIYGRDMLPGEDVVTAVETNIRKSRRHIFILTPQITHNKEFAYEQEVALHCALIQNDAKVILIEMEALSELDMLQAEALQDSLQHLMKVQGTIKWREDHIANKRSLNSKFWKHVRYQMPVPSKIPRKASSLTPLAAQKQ
# * = called active by the depositor; i = inactive. Shown is part of a subset that was picked to be rich in hits.
SMILES,ST2 inh
Cc1ccc(OCC(=O)Nc2cccc(C(=O)Nc3ccccc3C(=O)O)c2)cc1,i
CC1CCCCC1NC(=O)C1CCCN(S(=O)(=O)c2cnc[nH]2)C1 (configuration not stated),i
Cn1c(=O)c2c(nc(NCc3ccco3)n2Cc2c(F)cccc2Cl)n(C)c1=O,i
CCCc1cc(C(=O)Nc2cnn(Cc3ccc(Cl)cc3Cl)c2)no1,i
Cc1ccc(Nc2cc(C)nc(Nc3ccc(NC(=O)c4ccc(Br)cc4)cc3)n2)cc1,i
CCCS(=O)(=O)N1CCCC(C(=O)NCCN(C)C)C1 (configuration not stated),i
Cc1c(NC(=O)c2ccc([N+](=O)[O-])cc2Cl)cccc1-c1nc2cc(Cl)ccc2o1,i
Fc1cccc2c1NC(c1ccc(Br)cc1)C1CC=CC21 (configuration not stated),42.0%*
COc1cccc2cc(-c3nc(-c4ccc(Cl)cc4)cs3)c(=O)oc12,i
Cc1cc(N2CCCC2)nc(N2CCN(S(=O)(=O)c3ccccc3F)CC2)n1,i
CCN(CC)C(=O)Cn1c(=O)n(CC(=O)NCc2ccco2)c(=O)c2sccc21,i
Cc1ccc(NC(=O)c2ccccc2[N+](=O)[O-])cc1,i
COc1cc(Br)c(/C=C2/C(=O)N(c3ccc(Cl)c(Cl)c3)N=C2C)cc1OC,i
Cc1cccc(C(=O)N(c2ccc(Br)cc2)C2C=CS(=O)(=O)C2)c1 (configuration not stated),i
CCN(Cc1ccccc1)Cc1ccc(NC(C)=O)cc1,i
COc1ccc2cc3cc(C(=O)Nc4cccc(C#N)c4)sc3nc2c1,i
Cc1ccc(N2NC(=O)/C(=C/c3ccccc3OCC#N)C2=O)cc1Cl,i
O=C(O)CNc1cc(-c2ccccc2C(F)(F)F)c2cc[nH]c2n1,i
COc1ccc(OC)c(CC(=O)N(C)Cc2ccncc2C)c1,i
N#Cc1ccc(N=c2oc3ccccc3cc2C(=O)Nc2ccccc2)cc1,33.0%*
O=C(c1ccccn1)C1CCCN(Cc2nc(COc3ccccc3)no2)C1 (configuration not stated),i
CC1CCN([C@@H]2[C@H](O)[C@H](CO)O[C@@H]2CNC(=O)c2cccs2)CC1,i
COCC1CCCCN1C(=O)c1coc(COc2ccccc2)n1 (configuration not stated),i
COc1cc([N+](=O)[O-])ccc1-c1ccc(/C=C2\C(=O)ON=C2c2ccccc2)o1,34.0%*
Cc1cccc(C)c1NC(=O)CSc1nnc(-c2ccccc2)c(-c2ccccc2)n1,i
SMILES,ST2 inh
Cc1ccccc1/C=C1\Sc2ccccc2N(CC(=O)NC(C)c2ccccc2)C1=O (configuration not stated),32.0%*
CC(=O)c1c(C)oc2c(Cl)cc(NS(=O)(=O)c3ccc(C)cc3)cc12,i
CCc1cccc(NC2CC(=O)N(c3cccc(Cl)c3)C2=O)c1 (configuration not stated),i
CC(=O)N1/C(=C/c2ccc(N(C)C)cc2)C(=O)c2ccccc21,66.0%*
CCN(CC)c1ccc(/C=C2\N=C(SC)SC2=O)cc1,63.0%*
CCOC(=O)c1ccc2c(c1)N(Cc1cc(C)ccc1C)C(=O)CS2,i
CCN(CC)Cc1cc(C(=O)N2CC[C@H](CO)[C@H](O)C2)c(C)o1,i
O=C(NCCc1ccc(Cl)cc1)c1coc2nc3ccccc3nc12,i
Cc1ccc(C)c2c(C)c(C(=O)N3CCOC(Cc4ccccc4)C3)[nH]c12 (configuration not stated),i
COc1cc(/C=C2/SC(=Nc3ccccc3)NC2=O)ccc1O,38.0%*
Cc1nn(-c2ccccc2)c2c1C(c1cccc([N+](=O)[O-])c1)C(C#N)=C(N)O2 (configuration not stated),i
O=C(Nc1cnc2n1CCCC2)C1CCOC1 (configuration not stated),i
CCCOc1cccc(C(=O)Nc2cccc(Br)c2)c1,i
CCOc1ccc(C2CC(c3ccc(OC)cc3)Nc3nc(N)nn32)cc1 (configuration not stated),i
OCC1(Cc2ccc(F)cc2F)CCCNC1 (configuration not stated),i
COc1nc(OC)nc(-c2ccc(F)c(CO)c2)n1,i
CC1CN(C(=O)c2cccc(F)c2)C(C)CN1C(=O)c1cccc(F)c1 (configuration not stated),85.0%*
CCN1CCN(C(=O)c2cc3c(=O)n4cccc(C)c4nc3n2C)CC1,i
CC1CN(S(=O)(=O)c2ccc(C(=O)Nc3nnc(-c4ccc(F)cc4)o3)cc2)CC(C)O1 (configuration not stated),i
CCCCOc1ccc(/C=c2\sc3nc(-c4cccs4)nn3c2=O)cc1OC,i
Nc1ccc(CCc2nc3ccc(N)cc3[nH]2)cc1,i
CC1(C)OC(=O)C(=CNc2cccc(C(=O)O)c2)C(=O)O1,33.0%*
CCOC(=O)c1c(C)n(-c2ccc(C)cc2C)c2ccc(O)cc12,i
COc1ccc(-c2noc([C@@H]3C[C@H](NS(=O)(=O)c4cccs4)CN3C)n2)cc1,41.0%*
COc1ccc(-c2cc3c(n(C)c2=O)CCN(C(=O)C2Cc4ccccc4O2)C3)c2ccc(C)nc12 (configuration not stated),i
SMILES,ST2 inh
COc1ccc(OC2CCN(C3CCCC3)CC2)c(C(=O)N2CCC[C@H]2CO)c1,i
O=C(Nc1cccc(Cl)c1)c1cccs1,i
Cc1cc(CN(C)C(=O)C2CCN(c3nc(C)c4cc(C(C)C)ccc4n3)CC2)on1,i
CC1=NN(c2ccccc2)C(=O)/C1=C/c1cccc(C(=O)O)c1,i
CCC1=NN(C(=O)c2cccnc2)C(O)(c2ccc(Br)cc2)C1 (configuration not stated),i
O=C(CSC1=Nc2ccccc2C2=NC(c3ccccc3)C(=O)N12)NCc1ccccc1Cl (configuration not stated),i
Cc1cc(NC(=O)CCCn2nc([N+](=O)[O-])cc2C)n(-c2ccccc2)n1,i
Cc1csc2ncc(C(=O)NCc3ccccc3)c(=O)n12,i
CSc1ccc(OC(=O)c2ccc(Br)cc2)cc1,i
CN1/C(=C\C(=O)c2ccc([N+](=O)[O-])cc2)C(C)(C)c2ccccc21,36.0%*
C=C(C)CSC1=C(C#N)C(C)(C)C(C#N)C(=O)N1 (configuration not stated),i
COc1cc(Br)c(Br)c(C=Nc2cc(C)ccc2O)c1O,i
O=[N+]([O-])c1ccc(-c2nc3ccccc3o2)cc1,i
O=S(=O)(c1ccc(Cl)cc1)c1ccc(Cl)c(Cl)c1,i
CN(C)CCOC(c1ccccc1)c1ccc(Cl)cc1 (configuration not stated),i
COc1ccc(-c2cc3ccccc3[nH]2)cc1,i
COc1ccc(OC)c(Nc2nc(-c3sc(N)nc3C)cs2)c1,36.0%*
COc1ccc2c(C)c(C(=O)O)oc2c1,i
CN(C)c1ccc(CN2CCc3c([nH]c4ccccc34)C2)cc1,32.0%*
CCCC(C)C(=O)N1CCN(c2ccccc2)CC1 (configuration not stated),i
CNC(=O)CN1C(=O)/C(=C/c2ccccc2C)Sc2ccccc21,i
NCCNCCSc1ccc(Cl)cc1,i
Cc1cc(C)cc(CCC(=O)NCCS(C)(=O)=O)c1,i
O=C(N[C@H]1C[C@H]2C(=O)NC[C@@H](CCC(=O)N3CCN(c4ccccn4)CC3)N2C1)c1cccs1,33.0%*
COc1ccc(/C=c2\sc3n(c2=O)CN(c2ccc4c(c2)OCO4)CN=3)cc1,31.0%*
SMILES,ST2 inh
CC(=O)Nc1ccc(S(=O)(=O)N(CC2C(C)C=C(C)CC2C)C2CCCCC2)cc1 (configuration not stated),32.0%*
CC(C)(C)NC(=O)NCCc1nc2cccnc2n1Cc1ccccc1,i
CCOc1ccc(/C=C(\C#N)c2nc(-c3ccc(OCC)cc3)cs2)cc1,33.0%*
Cn1c(=O)c2c3c(sc2n2c(SCc4ccccc4)nnc12)CCC3,i
COc1cccc(Nc2nc(-c3ccc(F)cc3)cs2)c1,i
O=C(Nc1ccccc1C1CC1)c1ccc(Cl)cc1,i
CC(C)Cn1c(NCCCO)nc2c1c(=O)[nH]c(=O)n2C,i
Cc1cc(N2C(=O)c3ccc([N+](=O)[O-])cc3C2=O)no1,i
